Here are results for 9 compounds from PubChem BioAssay (Tox21).

Test [1] is described as follows: qHTS assay to identify small molecule agonists of the peroxisome proliferator-activated receptor delta (PPARd) signaling pathway - cell viability counter screen (AID 743211; active means well fitted curve in the direction sought with a large enough effect in the repeat runs; an effect the other way counts as inactive or inconclusive; further: nearly all actives have a fitted effect of over 55% in size; further: potency means the concentration at half of the fitted maximal effect). In outline: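 PPARd-bla HEK293H cells (3000/well) were pre-incubated 5 h at 37 C, then exposed to compound for 17 h at 37 C. After 2 h with LiveBLAzer substrate, CellTiter-Glo was added to the same wells; luminescence read after 30 min at room temperature.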

Test [2] is described as follows: qHTS assay to identify small molecule antagonists of the peroxisome proliferator-activated receptor delta (PPARd) signaling pathway - cell viability counter screen (AID 743213; active means well fitted curve in the direction sought with a large enough effect in the repeat runs; an effect the other way counts as inactive or inconclusive; further: nearly all actives have a fitted effect of over 50% in size). In outline:
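Cytotoxicity counter screen: CellTiter-Glo luminescence read 30 min after addition, in the same wells as the reporter assay. There, PPARd UAS-bla HEK293H cells (3000/well) were treated 17 h at 37 C with compound and 300 nM L165041.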
On the technique in general: In qHTS, concentration-response curves come from the screen itself.

In test [3] the target is Bile acid receptor (Homo sapiens) (UniProt Q96RI1). Briefly: qHTS assay to identify small molecule antagonists of the farnesoid-X-receptor (FXR) signaling pathway (AID 743217; active means well fitted inhibition curve with a large enough effect in the signal ratio in the repeat runs, not every such curve was filed as active; the % refers to the signal ratio). In outline: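 Beta-lactamase reporter under UAS control in HEK 293T cells; compound exposure 16 h at 37 °C in the presence of chenodeoxycholic acid (50 uM final); signal from B/G FRET substrate after 2 h at room temperature.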
Chain of Bile acid receptor (Homo sapiens) (Q96RI1 whole entry, looked up): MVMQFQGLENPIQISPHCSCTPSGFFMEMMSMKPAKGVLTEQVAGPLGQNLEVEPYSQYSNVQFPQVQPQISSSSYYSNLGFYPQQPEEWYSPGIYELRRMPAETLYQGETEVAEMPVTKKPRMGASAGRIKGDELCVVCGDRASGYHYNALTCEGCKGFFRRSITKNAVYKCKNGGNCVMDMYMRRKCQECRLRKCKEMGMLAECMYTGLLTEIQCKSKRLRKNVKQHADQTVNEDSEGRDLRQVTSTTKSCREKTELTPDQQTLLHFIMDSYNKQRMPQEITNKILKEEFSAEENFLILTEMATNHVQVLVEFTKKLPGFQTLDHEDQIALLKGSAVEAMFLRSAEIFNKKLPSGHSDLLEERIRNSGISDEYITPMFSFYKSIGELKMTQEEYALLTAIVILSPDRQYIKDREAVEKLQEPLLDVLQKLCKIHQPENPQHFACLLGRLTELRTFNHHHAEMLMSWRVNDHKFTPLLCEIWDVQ

Test [4] has the same target. In words: qHTS assay to identify small molecule agonists of the farnesoid-X-receptor (FXR) signaling pathway (AID 743220; active means well fitted activation curve with a large enough effect in the signal ratio in the repeat runs, not every such curve was filed as active; the % refers to the signal ratio). In outline:
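Beta-lactamase reporter under UAS control in GeneBLAzer FXR HEK 293T cells (5000/well) measured with LiveBLAzer FRET substrate after 2 h at room temperature. Compound exposure lasted 16 h at 37C.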

A short description of test [5]: qHTS assay to identify small molecule antagonists of the farnesoid-X-receptor (FXR) signaling pathway - cell viability counter screen (AID 743221; active means well fitted cell-killing curve with a large enough effect in the repeat runs, not every such curve was filed as active; further: nearly all actives have a fitted effect of over 50% in size). In outline: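 GeneBLAzer FXR-UAS-bla HEK 293T cells, compound plus chenodeoxycholic acid (50 uM final), 16 h at 37 C. CellTiter-Glo added to the same wells after the beta-lactamase read; luminescence read after 30 min at room temperature as viability.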

Test [6] has as its target Vitamin D3 receptor (Homo sapiens) (UniProt P11473). In words: qHTS assay to identify small molecule agonists of the vitamin D receptor (VDR) signaling pathway (AID 743222). In outline: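 Agonist activity measured in VDR-bla reporter cells. Exposure 16 h, 37C, 5% CO2; detection by B/G FRET substrate, 2 h RT.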
Test [7] is described as follows: qHTS assay to identify small molecule antagonists of the vitamin D receptor (VDR) signaling pathway - cell viability counter screen (AID 743225; active means well fitted curve in the direction sought with a large enough effect in the repeat runs; an effect the other way counts as inactive or inconclusive; further: nearly all actives have a fitted effect of over 50% in size). In outline:
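VDR-UAS-bla HEK 293T cells were plated and incubated 4 h at 37C, then dosed with compound plus 3 nM (final) 1-alpha,25-dihydroxyvitamin D3 for 16 h. After the 2 h beta-lactamase read, viability in the same wells was read as CellTiter-Glo luminescence after 30 min at room temperature.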

Test [8] can be described thus: qHTS assay to identify small molecule agonists of the NFkB signaling pathway - cell viability counter screen (AID 1159515). Further: series mostly up to about 61 µM; nearly all actives have a fitted effect of over 55% in size. In outline: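 Viability in NFkB-bla ME-180 cells was measured by CellTiter-Glo luminescence, 30 min room temperature, in wells already treated 5 hr with compounds and read for reporter FRET.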
The nature of test [9]: qHTS assay to identify small molecule agonists of the endoplasmic reticulum stress response signaling pathway (AID 1159516; active means well fitted activation curve with a large enough effect in the signal ratio in the repeat runs, not every such curve was filed as active; the % refers to the signal ratio). In outline:
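ER stress element reporter (bla) in HeLa. 1,500 cells/well, overnight attachment; 5 hr compound; 2 hr RT substrate; dual-emission fluorescence.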

Test [10] in a line: qHTS assay to identify small molecule agonists of the endoplasmic reticulum stress response signaling pathway - cell viability counter screen (AID 1159517).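 Further: HeLa cells carrying an ER stress response element beta-lactamase reporter; series mostly up to about 61 µM; nearly all actives have a fitted effect of over 50% in size.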 In outline:
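Cells, HeLa ESRE-bla; density, 1,500/well; dosing, 5 hr at 37 C, 5% CO2; readout, CellTiter-Glo luminescence after 30 min RT.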

Test [11] is described as follows: qHTS assay to identify small molecule antagonists of the retinoid-related orphan receptor gamma (ROR-gamma) signaling pathway - cell viability counter screen (AID 1159520; active means well fitted curve in the direction sought with a large enough effect in the repeat runs; an effect the other way counts as inactive or inconclusive; further: nearly all actives have a fitted effect of over 50% in size). In outline:
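Cytotoxicity was read from cellular ATP (CellTiter-Glo luminescence) after 16 hr at 37 C with 1 uM doxycycline induction. The inducer was added 2 hr after compound transfer to Tet-on ROR gamma CHO cells.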

Test [12] deals with Nuclear receptor ROR-gamma (Homo sapiens) (UniProt P51449). Briefly: qHTS assay to identify small molecule antagonists of the retinoid-related orphan receptor gamma (ROR-gamma) signaling pathway (AID 1159521; active means well fitted curve in the direction sought with a large enough effect in the repeat runs; an effect the other way counts as inactive or inconclusive; further: nearly all actives have a fitted effect of over 50% in size; further: potency means the concentration at half of the fitted maximal effect). In outline: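 Tet-on ROR-gamma CHO cells with ROR response element-luciferase reporter; compounds added 2 hr before 1 uM doxycycline induction, then 16 hr at 37 C. Antagonism scored as decreased ONE-Glo luminescence.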

The nature of test [13]: qHTS assay to identify small molecule agonists of the AP-1 signaling pathway - cell viability counter screen (AID 1159525). Further: nearly all actives have a fitted effect of over 55% in size. In outline: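 Luminescent ATP readout (Cell Titer Glo, 30 min RT), normalised to DMSO and tetra n-octyl ammonium bromide controls. Cells were ME-180 AP-1-bla in 0.5% dialyzed FBS Opti-MEM, with a 5 h, 37 °C compound exposure.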
Test [14] concerns the target Peroxisome proliferator-activated receptor delta (Homo sapiens) (UniProt Q03181). In words: qHTS assay to identify small molecule agonists of the peroxisome proliferator-activated receptor delta (PPARd) signaling pathway (AID 743212). In outline: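 HEK293H UAS-bla reporter cells, human PPARd system; compounds delivered in DMSO after 5 h plating, then at 37 C. Beta-lactamase FRET read, 2 h RT substrate step.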

Test [15] in a line: qHTS assay to identify small molecule agonists of the vitamin D receptor (VDR) signaling pathway - cell viability counter screen (AID 743224; active means well fitted curve in the direction sought with a large enough effect in the repeat runs; an effect the other way counts as inactive or inconclusive; further: nearly all actives have a fitted effect of over 50% in size; further: potency means the concentration at half of the fitted maximal effect). In outline: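 VDR-bla cell line, quantitative HTS format; 16 h compound incubation (37C, 5% CO2); ATP-based CellTiter-Glo luminescence measured in the reporter assay wells.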
Test [16] can be described thus: qHTS assay to identify small molecule agonists of the AP-1 signaling pathway (AID 1159526).
Test [17] addresses Vitamin D3 receptor (Homo sapiens) (UniProt P11473). In words: qHTS assay to identify small molecule antagonists of the vitamin D receptor (VDR) signaling pathway (AID 743223; active means well fitted inhibition curve with a large enough effect in the signal ratio in the repeat runs, not every such curve was filed as active; the % refers to the signal ratio). In outline:
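VDR-bla cells were treated with compound plus 3 nM final 1alpha,25-dihydroxyvitamin D3 for 16 h at 37C. Beta-lactamase reporter read by B/G FRET substrate fluorescence after 2 h at room temperature. qHTS format.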

The nature of test [18]: qHTS assay to identify small molecule agonists of the farnesoid-X-receptor (FXR) signaling pathway - cell viability counter screen (AID 743218; active means well fitted curve in the direction sought with a large enough effect in the repeat runs; an effect the other way counts as inactive or inconclusive; further: nearly all actives have a fitted effect of over 45% in size). In outline:
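In GeneBLAzer FXR-UAS-bla HEK 293T cells, compounds act for 16 h at 37 C. Cell viability is then scored in the reporter wells by CellTiter-Glo, 30 min at RT, luminescence.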

Test [19] addresses Retinoic acid receptor RXR-alpha (Homo sapiens) (UniProt P19793). In words: qHTS assay to identify small molecule agonists of the RXR signaling pathway (AID 1159527). Further: nearly all actives have a fitted effect of over 35% in size. In outline: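 GeneBLAzer RXR-alpha-UAS-bla HEK 293T cells in 2% charcoal-stripped FBS medium were exposed to compounds for 16 hr at 37 C in agonist mode. Beta-lactamase reporter read as 460/530 nm FRET ratio after 2 hr substrate loading.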

Where “and” joins values, the source holds several entries; their conditions need not be identical. Identical values can stand only once. Results filed as inconclusive are left out. A structure can be active in one record and inactive in another. Calls of active or inactive are those of the source. Unless noted, the call rests on the fitted dose curve.

Chain of Peroxisome proliferator-activated receptor delta (Homo sapiens) (Q03181 whole entry, looked up): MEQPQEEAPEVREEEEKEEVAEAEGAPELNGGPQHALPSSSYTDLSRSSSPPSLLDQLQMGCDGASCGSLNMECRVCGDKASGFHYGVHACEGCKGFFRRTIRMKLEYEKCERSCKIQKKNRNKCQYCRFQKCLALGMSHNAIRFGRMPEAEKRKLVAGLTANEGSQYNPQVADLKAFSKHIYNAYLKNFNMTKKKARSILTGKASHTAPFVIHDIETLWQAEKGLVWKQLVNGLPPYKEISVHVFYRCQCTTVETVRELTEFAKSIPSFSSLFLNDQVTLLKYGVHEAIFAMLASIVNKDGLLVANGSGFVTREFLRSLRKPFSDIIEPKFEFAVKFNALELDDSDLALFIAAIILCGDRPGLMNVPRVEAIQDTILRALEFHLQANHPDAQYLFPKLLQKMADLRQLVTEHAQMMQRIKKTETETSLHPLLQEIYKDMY
Chain of Vitamin D3 receptor (Homo sapiens) (P11473 whole entry, looked up): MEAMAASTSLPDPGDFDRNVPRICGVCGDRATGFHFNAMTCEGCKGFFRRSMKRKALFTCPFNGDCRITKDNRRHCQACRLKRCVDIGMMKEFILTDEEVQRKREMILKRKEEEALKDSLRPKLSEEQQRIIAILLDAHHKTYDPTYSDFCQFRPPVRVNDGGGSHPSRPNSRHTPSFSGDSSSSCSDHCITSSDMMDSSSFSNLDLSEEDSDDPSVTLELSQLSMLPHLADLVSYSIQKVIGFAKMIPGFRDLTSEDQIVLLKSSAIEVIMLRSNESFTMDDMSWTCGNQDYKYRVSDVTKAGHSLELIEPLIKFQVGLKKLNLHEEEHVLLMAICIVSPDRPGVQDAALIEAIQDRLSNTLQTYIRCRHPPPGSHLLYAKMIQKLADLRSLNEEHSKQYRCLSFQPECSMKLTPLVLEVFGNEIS
Chain of Retinoic acid receptor RXR-alpha (Homo sapiens) (P19793 whole entry, looked up): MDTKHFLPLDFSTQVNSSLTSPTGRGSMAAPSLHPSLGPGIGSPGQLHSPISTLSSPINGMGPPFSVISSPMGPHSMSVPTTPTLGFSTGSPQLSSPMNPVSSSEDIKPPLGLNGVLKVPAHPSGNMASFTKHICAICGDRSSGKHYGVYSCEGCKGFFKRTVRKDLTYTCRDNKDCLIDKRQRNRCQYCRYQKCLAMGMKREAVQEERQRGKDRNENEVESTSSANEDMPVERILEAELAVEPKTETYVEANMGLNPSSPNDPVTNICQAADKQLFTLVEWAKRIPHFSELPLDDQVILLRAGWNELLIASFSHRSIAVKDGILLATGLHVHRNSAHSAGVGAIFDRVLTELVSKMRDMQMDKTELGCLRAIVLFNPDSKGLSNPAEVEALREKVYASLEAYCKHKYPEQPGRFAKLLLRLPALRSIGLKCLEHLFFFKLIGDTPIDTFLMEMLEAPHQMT

With `CCOP(=S)(OCC)SCn1c(=O)oc2cc(Cl)ccc21`, the Potency result in [1], in test [2], in test [3], in test [4], in test [5] and in test [7] was “inactive” each time. Moreover, the Potency entry in test [8], in test [9], in test [10], in test [11] and in test [13] was “inactive” throughout. For the same compound, the compound was classed as inactive in test [6]. In addition, the Potency in test [12] is 32.9 µM (active).

For `CCCCSP(=O)(SCCCC)SCCCC`, the Potency result in test [14], in test [2], in [3], in [4], in test [5] and in test [15] was “inactive” each time. Further, the Potency result in test [7], in test [8], in test [9], in [10], in test [11] and in test [12] was “inactive” in each case. The Potency result in test [13] is “inactive”. Besides, the outcome in test [6] and in [16] was inactive.

For `N#Cc1nn(-c2c(Cl)cc(C(F)(F)F)cc2Cl)c(N)c1S(=O)C(F)(F)F` (stereo not given), the Potency in [1] is 22 µM (active) and inactive; in test [15], 24.7 µM (active) and inactive; in test [12] it was 7.74 µM (active) and 16.8 µM (active). The Potency entry in test [14], in test [4], in test [5], in test [17], in [8] and in [9] was “inactive” throughout. In addition, the Potency result in test [10], in [11] and in test [13] was “inactive” throughout. The compound was classed as inactive in test [6] and in test [16].

On to `CN(C)c1ccccc1`, for which the Potency entry in test [1], in test [2], in test [3], in test [18], in [4] and in test [5] was “inactive” throughout. The Potency entry in [7], in test [8], in test [9], in test [10], in test [11] and in test [13] was “inactive” throughout. In addition, the outcome in test [6] and in test [16] was inactive.

Regarding `COP(=S)(OC)SCn1nnc2ccccc2c1=O`, the Potency entry in [1], in test [14], in test [2], in test [18], in test [5] and in test [7] was “inactive” throughout. The Potency entry in test [8], in [9], in test [10], in test [11], in [12] and in test [13] was “inactive” each time. Also, the outcome in test [6] was inactive.

`CC1(C)Cc2cccc(O)c2O1`: the Potency result in test [2], in test [18], in test [5], in test [17], in [15] and in test [7] was “inactive” throughout. Moreover, the Potency entry in test [8], in test [9], in [10], in test [11], in test [12] and in test [13] was “inactive” each time. In addition, the result in [6] and in [16] was inactive.

As to `Clc1cccc(C(Cl)(Cl)Cl)n1`, the Potency result in [2], in test [3], in test [18], in [4], in test [5] and in test [7] was “inactive” each time. Moreover, the Potency result in test [8], in [9], in test [10], in test [11], in [12] and in [13] was “inactive” throughout. The outcome in test [16] was inactive.

In the case of `CC(C)=CC1C(C(=O)OCc2cccc(Oc3ccccc3)c2)C1(C)C` (stereo not given), the Potency entry in [14], in [2], in [3], in test [18], in [4] and in test [5] was “inactive” in each case. Also, the Potency result in [15], in test [7], in test [8], in test [9], in test [10] and in test [11] was “inactive” in each case. The Potency result in [12] and in test [13] was “inactive” throughout. For the same compound, the result in [6] and in test [16] was inactive.

Turning to `ClC(Cl)(Cl)Br`, the Potency entry in test [1], in [14], in [2], in [3], in test [18] and in test [4] was “inactive” throughout. For the same compound, the Potency result in [5], in test [17], in test [15], in test [7], in test [8] and in test [9] was “inactive” throughout. The Potency result in [11], in [12], in test [13] and in test [19] was “inactive” throughout. For the same compound, the call in [6] and in test [16] was inactive.
